# This is a sample that favours compounds with a hit; in the whole collection about 1.3% have one here.
# AMA1-RON2 inh – disrupts binding of P. falciparum AMA1 to RON2; Potency, µM (titrated, usually from 58.2 µM), hits mostly inhibitors; 360,000 tested, 0.2% active; AlphaScreen AMA1-biotinylated RON2 peptide binding; AID 720542; further: nearly all actives have a fitted effect of over 45% in size
#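 AMA1 (3D7) with his tag at 25 nM final met compounds first, then biotinylated RON2 peptide at 25 nM; detection used donor plus acceptor beads, 10 µg/mL apiece, read by AlphaScreen after 30 min at room temperature.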
# VACV mCherry inh – vaccinia inhibition (mCherry reporter) | Vaccinia virus mCherry reporter infection, fluorescence | 310,000 tested, 0.63% active | Potency, µM (titrated, usually from 36.5 µM), actives largely listed as inhibitors | AID 720579; calls by dose curve; tested in A549 cells; further: nearly all actives have a fitted effect of over 35% in size
# RE007 growth inh – less growth of the S. pombe RE007 Vpr strain; S. pombe RE007 Vpr strain, BacTiter-Glo ATP luminescence, 24 h; Potency, µM (series often up to 92.2 µM), hits mostly inhibitors; 360,000 tested, 0.21% active; AID 651644; active means well fitted falling curve with a large enough effect; inconclusive means small, poorly fitted or top-dose-only effect; inactive means no such curve, though single readings can be large or run the other way; further: nearly all actives have a fitted effect of over 50% in size
#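 Fission yeast strain RE007, carrying one chromosomally integrated HIV-1 vpr copy, was seeded at OD 0.01 in PMG+AL medium with 23 nL pinned compound. After 24 h at 30 °C and 99% humidity, viability was read by BacTiter-Glo luminescence.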
# LmPK inhibitor – inhibitors of Leishmania mexicana pyruvate kinase; AID 1721; 290,000 tested, 0.37% active; Potency, µM (highest dose often 57.5 µM), most hits filed as inhibitors; purified LmPK, Kinase-Glo ATP luminescence, 1 h; Q27686
# Target sequence (Q27686 whole entry, looked up): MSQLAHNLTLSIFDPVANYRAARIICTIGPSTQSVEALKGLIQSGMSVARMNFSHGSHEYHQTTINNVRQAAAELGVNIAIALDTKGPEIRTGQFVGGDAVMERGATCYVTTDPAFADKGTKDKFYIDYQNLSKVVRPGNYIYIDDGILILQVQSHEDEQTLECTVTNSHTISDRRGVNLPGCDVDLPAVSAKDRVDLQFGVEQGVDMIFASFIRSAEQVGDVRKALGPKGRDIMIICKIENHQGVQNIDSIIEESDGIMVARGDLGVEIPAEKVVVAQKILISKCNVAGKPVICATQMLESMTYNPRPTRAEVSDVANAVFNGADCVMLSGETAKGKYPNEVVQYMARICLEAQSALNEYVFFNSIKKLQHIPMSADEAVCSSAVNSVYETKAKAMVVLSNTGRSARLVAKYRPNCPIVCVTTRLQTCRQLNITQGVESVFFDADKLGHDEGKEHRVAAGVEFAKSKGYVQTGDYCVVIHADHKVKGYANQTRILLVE
#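 Purified LmPK (0.1 nM) with 0.5 mM PEP and 0.1 mM ADP in imidazole buffer pH 7.2 with MgCl2/KCl, 1 h at room temperature. ATP formed was read by luciferase luminescence and normalized to no-enzyme and uninhibited controls.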
# VACV Venus inh – inhibitors of vaccinia virus (Venus reporter). Vaccinia virus Venus reporter expression, fluorescence. Potency, µM (doses to about 36.5 µM), hits mostly inhibitors. 330,000 tested, 0.46% active; calls by dose curve; tested in A549 cells; further: nearly all actives have a fitted effect of over 30% in size
# TbPYK inhibitor – inhibitors of Trypanosoma brucei pyruvate kinase; TbPYK enzyme, Kinase-Glo Plus ATP luminescence, 45 min; AID 624173; 410,000 tested, 0.12% active; Potency, µM (doses to about 76.8 µM), hits mostly inhibitors; Q57TT1; further: nearly all actives have a fitted effect of over 50% in size
#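 Screened from lowest to highest concentration, compounds were pinned into TbPYK/substrate mixtures, and ADP (130 uM final) was added. Plates sat at room temperature for 45 min prior to Kinase-Glo Plus detection by luminescence.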
# Hits are given with their value; 0 = inactive; ? = inconclusive; - = no result given; [ ] = dose if it differs, or a comment. Unless noted, the call rests on the fitted dose curve; in most records, active means well fitted curve in the direction sought with a large enough effect; inconclusive means small, poorly fitted or top-dose-only effect, or another doubt; inactive means no such curve, though single readings can be large; an effect the other way counts as inactive or inconclusive.
SMILES,AMA1-RON2 inh,VACV mCherry inh,RE007 growth inh,LmPK inhibitor,VACV Venus inh,TbPYK inhibitor
CCOc1ccc(S(=O)(=O)Nc2ccc(C(=O)NNC(=O)c3ccncc3)cc2)cc1,0,0,0,-,0,0
O=C(N/N=C/c1cc([N+](=O)[O-])ccc1O)c1cccc(N2CCCC2=O)c1,0,6.3µM,0,0,0,0
COc1ccc(-c2cc(=Nc3ccc(C)cc3)c3ccccc3o2)cc1,0,0,?,0,0,0
CCCCCCCCCC[n+]1ccc(/C=C/c2c(C)[nH]c3ccccc23)c2ccccc21,-,0,-,-,0,-
CCOC(=O)c1ccc(Nc2c(-c3ccc(N(C)C)cc3)nc3nc[nH]n23)cc1,-,0,-,-,0,0
CC(=O)OCCNc1cc(Sc2nc3ccccc3[nH]2)c2nonc2c1[N+](=O)[O-],0,?,0,0,112µM,0
Cc1ccc(S(=O)c2snnc2C)cc1 (centres undefined),0,?,0,0,?,0
O=C(N/N=C/c1cn(-c2cccs2)nc1-c1ccccc1)c1ccccc1O,0,13µM,0,0,?,0
CC(=O)Nc1ccc(CNc2nc(NC(C)C)nc3cc(-c4ccccc4)sc23)cc1,?,?,0[18.4 µM],-,11.2µM,0
CCCNC(=O)c1nnsc1S(=O)(=O)c1ccc(Cl)cc1,0,?,11.2µM,0,12.6µM,0
COc1ccccc1NS(=O)(=O)c1ccc2oc(SCC(=O)N3CCNC3=O)nc2c1,0,-,0,-,-,0
COc1ccc(N2CCN(C(=O)c3cn(C4CCCC4)c(=O)c4c3c3ccccc3n4C)CC2)cc1,14µM,0,0,0,0,0
NC1(c2ccc(-c3nc4ccn5c(=O)[nH]nc5c4cc3-c3ccccc3)cc2)CCC1,-,7.9µM,-,-,10µM,0
O=C(O)CSc1cccc[n+]1[O-],0,-,0,0,-,0
C[C@@H]1O[C@@]2(CS1)CN1CCC2CC1,-,-,-,-,-,0
Cc1cc2nc(-c3ccc[nH]c3=O)[nH]c2cc1C,0,0,7.08µM,11.2µM,0,?
Nc1nc(-c2ccccc2)c(-c2ccc([N+](=O)[O-])cc2)s1,0,22µM,0,0,?,0
Cc1cc(C)n(CCN(C)Cc2nc(Cc3ccccc3F)no2)n1,0,0,0,28µM,0,0
Cc1c(C(=O)N(C)Cc2cscn2)sc2ncnc(NC[C@H]3CCc4ccccc4O3)c12,-,0,-,-,0,-
C[C@H]1Cc2c(COc3ccccc3)nc3c(c2CO1)CN(S(=O)(=O)c1ccc2c(c1)OCCN2C)CC3,-,-,-,0[11.5 µM],-,-
C=CC[C@H](CC(=O)N(CCO)Cc1ccccc1)C(=O)N[C@@H](COC(=O)[C@@H](CC=C)Cc1ccc(F)cc1)Cc1c[nH]c2ccccc12,?,11µM,0,-,10µM,0
Cn1c(SCC2CCCO2)nnc1C1CCN(Cc2ccco2)CC1 (centres undefined),-,0,-,-,0,-
Cc1ccc(S(=O)(=O)CCSc2nc(C)cc(C(F)(F)F)c2C#N)cc1,0,-,0,0,2.2µM,0
CCOc1ccc(-n2c(=O)[nH]cc(C(=O)N3CCc4ccccc43)c2=O)cc1,0,?,0,0,2.82µM,0
O=C(O)c1ccccc1SC1CC(=O)N(c2ccccc2)C1=O (centres undefined),0,0,10µM,0,0,0
SMILES,AMA1-RON2 inh,VACV mCherry inh,RE007 growth inh,LmPK inhibitor,VACV Venus inh,TbPYK inhibitor
Cc1cc(N2CCN(C)CC2)nc2ccc(NC(=O)c3ccc(C(C)(C)C)cc3)cc12,-,?,-,-,14µM,0
Cc1ccccc1N1C(=O)CC(Sc2nnc(-c3ccccc3)o2)C1=O (centres undefined),0,0,?,0,0,?
COc1ccc(C(C[N+](=O)[O-])C2(c3ccc(OC)c(OC)c3)C(=O)c3ccccc3C2=O)cc1 (centres undefined),?,11.2µM,?,0,?,0
COc1cccc(CN2CCc3nnc(CCc4ccccc4)n3CC2)c1OC,-,0,-,-,0,-
Cc1cc(C2CCCCC2)n(O)c(=O)c1,0,4.5µM,?,-,?,0
CC(=O)Nc1ccccc1OCCOc1ccc(Br)cc1,0,13µM,0,0,0,0
N#Cc1ccc2c(c1)nnn2-c1ccccc1,0,0,0,-,0,0
O=C1C=C(c2ccccc2)C[C@H](c2cccs2)[C@H]1n1nnc([N+](=O)[O-])n1,0[2.32 µM],14.1µM,0,0,?,0
CCc1ccc(CNc2ccc3c(c2)ncn3C(C)(C)C)cc1,0,0,0,0,0,0
COc1cc(CNc2ccc(N3CCCC3)cc2)cc(Cl)c1OC,?,0,0,0,0,?
Cn1c(/C=C/c2ccccc2)nc2ccccc21,0,0,?,5µM,0,?
CN(C)c1ccc(/C=C/c2ccnc3c(O)cccc23)cc1,-,10µM,-,-,?,-
CCOc1cccc(CN2CCC(n3cc(C(=O)N4CCCCC4)nn3)CC2)c1O,-,0,-,-,0,-
COc1cccc(-c2sc3ccccc3c2-c2ccc(OCCN3CCCCC3)cc2)c1,?,0,0,-,0,0
Cc1ccc(OCCn2c(-c3ccc(Br)cc3)nc3ccccc3c2=O)cc1C,-,0,-,-,0,0
CC1=CC(C)(C)n2c(O)c(N=NC(N)=S)c3c(C)ccc1c32,0,1.3µM,0,0,?,0
Cc1ccc(C(=O)CSc2nnc(-c3ccco3)o2)o1,0,?,0,0,10µM,0
CC(=O)N1CCN(CCS(=O)(=O)c2cc(Cl)ccc2Cl)CC1,0,?,0,-,?,0
COc1cc2nc(CN3CCN(S(=O)(=O)c4ccccc4)CC3)[nH]c(=O)c2cc1OC,0,0,0,-,0,0
CN(C)c1ccc(/C=C/c2cccc3cc4ccccc4nc23)cc1,-,11µM,-,-,16µM,-
CC(=O)c1ccc(F)c(-c2cc(C)cc3c2OC(CNC(=O)C[C@@H]2C[C@@H](C)NC(=S)N2)C3)c1 (some centres undefined),-,0,-,-,0,-
O=C(/C=C/Nc1ccc(F)cc1F)c1cccs1,0,0,0,8.9µM,0,?
Cc1nc2sccn2c1CN1Cc2ccccc2OC(c2ccccc2F)C1 (centres undefined),-,0,-,-,0,-
CCc1cccc(CC)c1NC(=S)NCCc1c(C)[nH]c2ccccc12,0,10µM,0,0,?,0
O=[N+]([O-])c1ccc(Oc2ccc(N=C=S)cc2)cc1,-,-,-,-,-,0
Cc1ccccc1NC(=S)c1nc2ccccc2[nH]1,0[11.6 µM],0,?,0,0,0

# High-throughput results deposited in PubChem BioAssay by National Center for Advancing Translational Sciences (NCATS).
